{"source": "PubChem BioAssay AID720618", "about": "(Broad Institute, 2013)", "experiment": "caspase-3/7 apoptosis induction in HeLa, late-stage follow-up, mechanism study for HRAS target identification, cell-based, caspase 3/7 luminescence, several timepoints, dry powder (AID 720618)", "settings": "max activity: measured here: caspase 3/7, second timepoint, at 35 µM, stronger effect = higher value", "note": "Inconclusive results are not listed. The source made the active and inactive calls. No rule for the calls is given here."}
{"compound": "Cc1onc(C(=O)N2CCN(C(c3ccc(Cl)cc3)c3ccc(OCCOCCOCCNC(=O)OC(C)(C)C)cc3)CC2)c1[N+](=O)[O-]", "note": "(configuration not stated)", "values": [{"measurement": "max activity", "value": 35.4, "unit": "%"}, {"measurement": "outcome", "value": "inactive"}]}
